Most compounds without a hit are left out; they make up all but 2.3% or so of the library.
MCL1 BIM primary – disrupts human MCL1 binding to BIM-BH3 peptide; Q07820; GST-MCL1 / FITC-Bim-BH3 fluorescence polarization; inhibition, % at 10.9 µM; 320,000 tested, 0.68% active;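 active = inhibition above the mean inhibition of all tested compounds plus 3 SD, set per campaign, cut at about 40% in these data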;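 also: 0% = DMSO wells and 100% = unlabeled Bim-BH3 peptide control; higher means more loss of mP so more displacement of Bim peptide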
GLD-1 RNA inh – GLD-1-TGE RNA interaction inhibition (C. elegans); inhibition, % at 5.96 µM; 320,000 tested, 0.44% active; purified GLD-1 + fluorescein TGE RNA, fluorescence polarization;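 active = percent inhibition above a per-plate cutoff, the plate mean of test compounds plus 3 SD, cut at about 30% in these data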;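 also: 0% = DMSO wells with GLD-1 and probe and 100% = wells lacking GLD-1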
Target sequence (Q17339 whole entry, looked up): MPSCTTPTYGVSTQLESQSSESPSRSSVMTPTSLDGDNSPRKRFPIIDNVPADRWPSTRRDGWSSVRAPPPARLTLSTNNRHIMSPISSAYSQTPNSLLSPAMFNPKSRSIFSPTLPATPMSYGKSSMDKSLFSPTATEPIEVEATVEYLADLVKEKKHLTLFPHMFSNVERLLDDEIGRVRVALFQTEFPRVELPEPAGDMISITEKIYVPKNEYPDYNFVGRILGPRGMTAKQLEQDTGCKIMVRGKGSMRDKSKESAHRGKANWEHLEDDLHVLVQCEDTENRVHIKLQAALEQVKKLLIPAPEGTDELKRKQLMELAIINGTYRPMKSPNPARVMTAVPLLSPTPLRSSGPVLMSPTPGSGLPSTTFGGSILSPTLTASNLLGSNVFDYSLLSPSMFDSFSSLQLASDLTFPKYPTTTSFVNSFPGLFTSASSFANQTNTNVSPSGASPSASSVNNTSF
Mcl1-Bid inh – Mcl-1/Bid interaction inhibition | TR-FRET Mcl-1/Bid-Dy647 peptide binding, 1536-well | inhibition, % at 21.7 µM | 220,000 tested, 0.97% active;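 active = compounds that cut the binding signal by more than half at the single screening dose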;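 also: His-tagged Mcl-1 with europium anti-His antibody binding Bid BH3 peptide; 0% = Mcl-1 plus peptide wells and 100% = peptide-only wells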
Bcl-xL primary – inhibitors of human Bcl-xL | 320,000 tested, 0.7% active | Q07817 | inhibition, % at 10.9 µM | GST-Bcl-xL / FITC-Bim BH3 peptide fluorescence polarization;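 active = inhibition above the mean of all tested compounds plus 3 SD, cutoff set per campaign, cut at about 30% in these data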;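 also: 0% = DMSO wells and 100% = unlabeled Bim-BH3 peptide competitor; inhibitors lower millipolarization by displacing the labeled peptide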
Target sequence (Q07817 whole entry, looked up): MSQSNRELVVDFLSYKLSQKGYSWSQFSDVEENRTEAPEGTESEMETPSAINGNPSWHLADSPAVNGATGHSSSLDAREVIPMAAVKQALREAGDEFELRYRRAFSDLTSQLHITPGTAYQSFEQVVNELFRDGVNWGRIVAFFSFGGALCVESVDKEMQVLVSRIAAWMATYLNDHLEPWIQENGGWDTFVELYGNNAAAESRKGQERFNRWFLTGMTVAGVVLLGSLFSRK
Bim-Mcl-1 – inhibitors of Bim-Mcl-1 interaction, human; Q07820; Bead-based flow cytometry, Bim peptide-Mcl-1 binding; inhibition, % at 10 µM; 190,000 tested, 0.1% active; AID 1009; in the data active = inhibition above about 40%;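 also: 0% = no compound tracer wells and 100% = peptide blocker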
Mcl1 Noxa PPI – disrupts binding of human Mcl-1 to Noxa peptide | Q07820 | TR-FRET Mcl-1/Noxa peptide binding, 2 h | inhibition, % at 21.7 µM | 220,000 tested, 1.5% active | AID 1022;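 active = compounds that cut the protein-peptide binding signal by more than 50% relative to plate controls in a single-dose test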;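 also: His-tagged Mcl-1 with rhodamine Noxa BH3 peptide and terbium anti-His antibody; 0% = Mcl-1 plus Noxa peptide wells and 100% = peptide-only wells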
BCLXL inh confirm – counter-screen for MCL1 inhibitors: confirmation of human Bcl-xL inhibitors | GST-Bcl-xL / FITC-Bim BH3 peptide FP binding | shares compounds with MCL1 BIM primary | AID 2166 | 1,700 tested, 54% active | inhibition, % at 10.9 µM;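 active = inhibition above a cutoff equal to the mean inhibition of all tested compounds plus 3 SD, cut at about 30% in these data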;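 also: 0% = DMSO wells and 100% = unlabeled Bim BH3 control peptide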
MCL1 BIM confirm – MCL1-BIM-BH3 interaction inhibition, confirmation; shares compounds with MCL1 BIM primary; GST-MCL1 / FITC-Bim-BH3 fluorescence polarization; inhibition, % at 10.9 µM; 1,700 tested, 61% active;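 active = inhibition above the average of all tested compounds plus 3 SD, cut at about 40% in these data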;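 also: 0% = DMSO wells and 100% = unlabeled Bim-BH3 control peptide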
An asterisk follows results filed as active; i = inactive; x = not tested or not shown; + = active, no number.

SMILES	MCL1 BIM primary	GLD-1 RNA inh	Mcl1-Bid inh	Bcl-xL primary	Bim-Mcl-1	Mcl1 Noxa PPI	BCLXL inh confirm	MCL1 BIM confirm
Nc1c(C(=O)NCC2CCCO2)c2nc3ccccc3nc2n1Cc1ccco1 (stereo unspecified)	58*	35*	-15	57*	x	55*	7	3
CN1C(=O)N(C)C(=O)C2(Cc3cc(NC(=O)c4ccccc4)ccc3N3CCCC32)C1=O (stereo unspecified)	-3	-5	x	7	x	x	x	x
O=C(O)Cn1cc(/C=C2\C(=O)NC(=O)N(c3ccc(Cl)cc3)C2=O)c2ccccc21	-20	-21	x	-13	x	x	x	x
COc1ccc(CCNCc2cccn2C)cc1OC	0	0	x	-4	x	x	x	x
Oc1ccc2c3c1O[C@H]1c4[nH]c5ccccc5c4C[C@@]4(O)[C@@H](C2)N(CC2CC2)CC[C@]314	3	3	x	2	x	x	x	x
CN1CC=C2C(C#N)=C(N)C(C#N)(C#N)C(c3ccncc3)C2C1 (stereo unspecified)	164*	88*	x	136*	8	x	37*	50*
COC(=O)c1c(C)[nH]c(C(=O)C(C)[N+]23CCN(CC2)CC3)c1C (stereo unspecified)	6	0	74*	4	0	-2	x	x
O=C(O)CP(=O)(O)c1ccc(Cl)cc1	-9	9	-2	5	0	4	x	x
C=CCC1(CN2CCCC2=O)C(=O)NC(=O)NC1=O	2	-5	-2	1	-1	8	x	x
COC(=O)C1=C(c2ccc(S(C)(=O)=O)cc2)C[C@@H]2CC[C@H]1N2C	-4	-7	x	0	x	x	x	x
Cc1cc(N2CCCC2)ccc1C=C(C#N)C#N	180*	-70	-6	119*	2	-15	85*	108*
COCCOC(=O)c1c(N)n(Cc2ccco2)c2nc3ccccc3nc12	33	63*	x	31*	x	x	x	x
CN1C(=O)C(Cc2nc3ccccc3c(=O)n2-c2ccccc2)c2ccccc21 (stereo unspecified)	4	5	-31	-2	-2	5	x	x
CC1Oc2cc3c(-c4c(O)cc(O)c5c(O)c6c(cc45)OC(C)C(C)C6=O)c(O)cc(O)c3c(O)c2C(=O)C1C (stereo unspecified)	21	11	42	14	x	103*	x	x
CN1CCN2c3ccc(N)cc3CC3(C(=O)NC(=O)NC3=O)C2C1 (stereo unspecified)	x	x	97*	x	x	35	x	x
O=C(c1cn(Cc2ccccc2F)c2ncccc12)C(F)(F)F	-2	0	x	5	x	x	x	x
Cn1cc(/C=C2\C(=O)NC(=O)N(c3ccccc3)C2=O)c2ccccc21	182*	-10	x	151*	x	x	60*	64*
CCOc1ccc(N2C(=O)/C(=C/c3ccc(C)o3)C(=O)NC2=S)cc1	-10	-12	x	7	x	x	x	x
CN1CCC(O)(c2cccs2)C(C(=O)c2cccs2)C1 (stereo unspecified)	3	4	x	8	x	x	x	x
CC(C(=O)c1c[nH]c2ccccc12)N1CCN(C(=O)c2ccco2)CC1 (stereo unspecified)	-10	-2	-31	-1	x	6	x	x
Brc1cccc(CNCCc2ccc3c(c2)OCO3)c1	-6	-6	x	-4	x	x	x	x
Cc1ccc(N2C(=O)/C(=C/c3ccc(CN(CCC#N)S(C)(=O)=O)o3)C(=O)NC2=S)cc1C	28	10	5	14	1	66*	x	x
CN1CCN(c2ccc3c(c2)S(=O)(=O)c2ccccc2C3=O)CC1	85*	8	x	74*	x	x	63*	84*
CN1CCN(c2ccc([N+](=O)[O-])c3no[n+]([O-])c23)CC1	+	141*	-34	197*	x	-30	149*	180*
C=C(C)C(Cc1c(OC)ccc(C(=O)/C=C/c2ccc(O)cc2)c1O)OO (stereo unspecified)	x	-6	x	x	x	x	x	x
SMILES	MCL1 BIM primary	GLD-1 RNA inh	Mcl1-Bid inh	Bcl-xL primary	Bim-Mcl-1	Mcl1 Noxa PPI	BCLXL inh confirm	MCL1 BIM confirm
COC(=O)C1=C(c2ccc(Cl)c(C(F)(F)F)c2)C[C@@H]2CC[C@H]1N2C(=O)NC1CCCCC1	6	4	x	4	x	x	x	x
CN1CCCCC1c1ccc(-c2cccnc2)nc1 (stereo unspecified)	0	3	70*	6	3	21	x	x
Cc1ccc(N2C(=O)CC(=O)NC2=O)c(C)c1	-3	-11	x	-4	x	x	x	x
COCCCNC(=O)c1c(N)n(Cc2ccco2)c2nc3ccccc3nc12	54*	47*	-81	49*	x	55*	x	x
COc1ccc(OC)c(CC(=O)N(C)C2CCCN(Cc3ccccc3F)C2)c1 (stereo unspecified)	-3	8	x	-3	x	x	x	x
COc1ccc(OC)c(N2C(=O)/C(=C/c3ccco3)C(=O)NC2=S)c1	87*	10	x	80*	x	x	71*	78*
O=C1/C(=C\c2cc3c(cc2Cl)OCO3)N2CCC1CC2	3	4	4	3	-4	23	x	x
N#CC(C#N)=Cc1ccc(C=C(C#N)C#N)cc1	x	x	-17	x	x	-4	x	x
CN1/C(=C\C=C\C2=[N+](C)c3ccc4ccccc4c3C2(C)C)C(C)(C)c2ccccc21	+	179*	-168	190*	5	i	166*	200*
CC1CCCC(NC(=O)CNC(=S)N2CC3CC(C2)c2cccc(=O)n2C3)C1C (stereo unspecified)	4	5	x	-2	x	x	x	x
COc1ccc(NC(=O)c2cn(CCC#N)nc2-c2cccc(Br)c2)cc1	10	8	x	7	x	x	x	x
O=C1NC(=S)N(c2ccc(F)cc2)C(=O)/C1=C/c1ccco1	68*	1	x	79*	x	x	73*	62*
COC(=O)c1cccc(NC(=O)N2C[C@H]3C[C@@H](C2)c2cccc(=O)n2C3)c1	-5	-1	x	-1	x	x	x	x
COc1ccc(OC)c(N2C(=O)NC(=O)/C(=C/c3ccc([N+](=O)[O-])s3)C2=O)c1	46*	-2	-15	26	1	69*	76*	108*
C[C@]12CC[C@@H](O)CC1=CC(=O)C1C2CC[C@]2(C)C(=O)CCC12 (stereo partly specified)	x	7	x	x	x	x	x	x
CCOP(=O)(OCC)C(O)c1ccc(N(C)C)cc1 (stereo unspecified)	8	6	58*	6	x	-2	x	x
Cc1ccc2cc(C=C(C#N)C#N)c(Cl)nc2c1	+	167*	17	196*	-3	1	-118	-202
CCOc1ccc(-n2c(O)c(/C=C3\C=Nc4ccccc43)c(=O)[nH]c2=O)cc1	79*	-23	x	78*	x	x	6	-8
CC(C)(C)n1c(O)c(C=Nc2ccc3c(c2)CCC3)c(=O)[nH]c1=O	-2	1	-7	3	-3	71*	x	x
O=C1/C(=C\c2ccncc2)N2CCC1CC2	7	1	-20	-1	x	4	x	x
